Measurements published in PubChem BioAssay (Tox21).
Inconclusive results are not listed. Entries that show only a call come without a potency. Some structures have more than one record in an assay (separate samples or runs), and their calls can disagree. Calls of active or inactive are those of the source. Unless noted, calls come from the whole dose curve; as a rule, active = well fitted curve in the direction sought with a large enough effect in the repeat runs; inconclusive = weak or mixed curves; inactive = no such curve, though single readings can be large; an effect the other way counts as inactive or inconclusive.

Experiments:
[1] = qHTS assay to identify small molecule antagonists of the androgen receptor (AR) signaling pathway using the MDA cell line in the presence of 0.5 nM R1881 - cell viability counter screen (AID 1259242); note: nearly all actives have a fitted effect of over 45% in size; note: potency is the fitted concentration of half-maximal effect
Summary of the method: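 Live-cell protease fluorescence, CellTiter-Fluor, 30 min at 37C. Cells: MDA-kb2, 3,000/well, preincubated 5 hr. Compounds plus 0.5 nM R1881 final, 16 hr, 37C, 0% CO2.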

[2] = target: Estrogen receptor (Homo sapiens) (UniProt P03372); test: qHTS assay to identify small molecule antagonists of the estrogen receptor alpha (ER-alpha) signaling pathway using the BG1 cell line in the presence of 0.1 nM 17-beta-estradiol (AID 1259244); note: nearly all actives have a fitted effect of over 50% in size
Chain of Estrogen receptor (Homo sapiens) (P03372 whole entry, looked up): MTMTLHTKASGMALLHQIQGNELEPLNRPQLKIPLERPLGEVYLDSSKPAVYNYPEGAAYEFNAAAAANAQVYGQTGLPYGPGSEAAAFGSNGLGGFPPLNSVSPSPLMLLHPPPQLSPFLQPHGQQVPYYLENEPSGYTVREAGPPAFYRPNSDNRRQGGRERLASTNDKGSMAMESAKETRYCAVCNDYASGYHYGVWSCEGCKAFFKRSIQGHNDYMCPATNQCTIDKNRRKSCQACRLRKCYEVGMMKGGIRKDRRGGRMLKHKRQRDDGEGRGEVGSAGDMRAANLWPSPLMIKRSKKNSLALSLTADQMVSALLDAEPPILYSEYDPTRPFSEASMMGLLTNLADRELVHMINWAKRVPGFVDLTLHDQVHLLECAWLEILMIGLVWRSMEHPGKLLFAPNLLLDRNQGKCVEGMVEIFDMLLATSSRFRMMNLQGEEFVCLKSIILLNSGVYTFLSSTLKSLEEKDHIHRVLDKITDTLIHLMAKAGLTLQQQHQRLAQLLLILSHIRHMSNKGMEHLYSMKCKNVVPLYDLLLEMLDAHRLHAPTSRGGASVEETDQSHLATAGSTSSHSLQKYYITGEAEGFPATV
Summary of the method: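 Luminescence after ONE-Glo (30 min, room temperature) measured ERE-luciferase activity in VM7Luc4E2 cells treated 22 h with compound and 0.1 nM final 17beta-estradiol as stimulator.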

[3] = qHTS assay to identify small molecule phospholipidosis (PLD) inducers (AID 1259344; active = well fitted curve in the direction sought with a large enough effect; an effect the other way counts as inactive or inconclusive)
Summary of the method: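 Cells (HepG2, 900 per well) attach for 4 h, receive LipidTOX Red and compound together, incubate 24 h at 37 C, are fixed 30 min with paraformaldehyde/Hoechst, then imaged at one site per well.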

[4] = qHTS assay to identify small molecule HDAC inhibitors (AID 1259364);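 note: wild-type HCT-116 cells with endogenous class I/II HDAC activity; top concentration of the series differs between compounds; nearly all actives have a fitted effect of over 45% in size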
Summary of the method: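 HCT-116 (wild type), 1,500 cells/well, overnight; compound 2 hr 37C 5% CO2; HDAC-Glo I/II reagent 30 min RT; luminescence readout.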

[5] = qHTS assay to identify small molecule HDAC inhibitors - cell viability counter screen (AID 1259365); note: series mostly up to about 92 µM; nearly all actives have a fitted effect of over 50% in size
Summary of the method: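 CellTiter-Glo luminescence (30 min, room temperature) reported viability after a 2 h compound exposure at 37 C. Cells: wild-type HCT-116, 1,500 per well, seeded the night before.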

[6] = qHTS assay to identify small molecule agonists of the sonic hedgehog signaling (Shh) pathway - cell viability counter screen (AID 1259366); note: nearly all actives have a fitted effect of over 50% in size
Summary of the method: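 Cytotoxicity counter screen: CellTiter-Fluor reagent added after 23 h compound exposure, then 1 h at 37C and fluorescence read. Cells were 3T3 Gli1-Luc, seeded 2,000 per well and dosed 4 h post-plating.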

[7] = qHTS assay to identify small molecule antagonists of the sonic hedgehog signaling (Shh) pathway - cell viability counter screen (AID 1259367); note: nearly all actives have a fitted effect of over 55% in size; note: potency is the fitted concentration of half-maximal effect
Summary of the method: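 Cytotoxicity was assessed in parallel with Shh reporter activity by measuring live-cell protease fluorescence (CellTiter-Fluor) in NIH/3T3 cells stably carrying Gli1-Luc, treated with compound under conditioned medium stimulation for 23 hr plus 1 hr reagent incubation.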

[8] = qHTS assay to identify small molecule agonists of the sonic hedgehog signaling (Shh) pathway (AID 1259368; calls by dose curve;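 note: NIH/3T3-derived 3T3Gli1-Luc cells carrying a stable Gli1-driven firefly luciferase reporter; series mostly up to about 92 µM; nearly all actives have a fitted effect of over 15% in size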)
Summary of the method: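 Read-out: firefly luciferase luminescence from a Gli1 response element reporter stably integrated in NIH/3T3-derived 3T3Gli1-Luc cells, measured 30 min at room temperature after reagent addition. Compound exposure lasted 24 hr at 37 C, 5% CO2.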

[9] = target: Estrogen receptor beta (Homo sapiens) (UniProt Q92731); test: qHTS assay to identify small molecule antagonists of the estrogen receptor beta (ER-beta) signaling pathway (AID 1259378; active = well fitted inhibition curve with a large enough effect in the signal ratio in the repeat runs, not every such curve was filed as active; the % refers to the signal ratio)
Chain of Estrogen receptor beta (Homo sapiens) (Q92731 whole entry, looked up): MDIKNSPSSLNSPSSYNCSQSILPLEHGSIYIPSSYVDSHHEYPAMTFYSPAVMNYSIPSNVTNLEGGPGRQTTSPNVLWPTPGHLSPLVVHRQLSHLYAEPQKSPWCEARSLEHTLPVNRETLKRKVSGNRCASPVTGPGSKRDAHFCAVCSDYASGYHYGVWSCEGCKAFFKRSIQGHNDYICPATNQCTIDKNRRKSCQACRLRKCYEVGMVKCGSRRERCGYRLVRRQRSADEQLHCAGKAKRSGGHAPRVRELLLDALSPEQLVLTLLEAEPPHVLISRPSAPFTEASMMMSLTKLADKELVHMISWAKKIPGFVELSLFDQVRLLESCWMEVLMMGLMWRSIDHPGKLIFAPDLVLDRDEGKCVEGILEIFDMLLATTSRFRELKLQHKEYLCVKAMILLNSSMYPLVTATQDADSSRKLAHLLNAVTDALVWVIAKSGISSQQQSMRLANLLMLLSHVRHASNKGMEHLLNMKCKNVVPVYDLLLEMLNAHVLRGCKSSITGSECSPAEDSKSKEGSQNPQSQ
Summary of the method: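 ER-beta-UAS-bla HEK293T (GripTite) cells in 2% charcoal-stripped FBS medium were preincubated 6 hr at 37C, dosed with compound, then stimulated with 1 nM E2 (final) for 16 hr; beta-lactamase reporter read by B/G FRET fluorescence after 2 hr substrate loading.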

[10] = qHTS assay to identify small molecule agonists of the androgen receptor (AR) signaling pathway in the presence of an antagonist - cell viability counter screen (AID 1259379); note: nearly all actives have a fitted effect of over 25% in size; note: potency is the fitted concentration of half-maximal effect
Summary of the method: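 Viability counter screen: CellTiter-Fluor fluorescence, measured in the same wells as the luciferase read-out. MDA-kb2 cells, 3,000/well, with nilutamide at 3.0uM final and compounds at 15 concentrations, 16 hr at 37C, 0% CO2.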

[11] = qHTS assay to identify small molecule agonists of the estrogen receptor beta (ER-beta) signaling pathway - cell viability counter screen (AID 1259380); note: nearly all actives have a fitted effect of over 30% in size; note: potency is the fitted concentration of half-maximal effect
Summary of the method: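 Luminescence read-out (CellTiter-Glo, 30 min, room temp) taken in the same wells as the beta-lactamase reporter assay; ER-beta-UAS-bla HEK293T cells exposed to DMSO-dissolved compounds for 16 hr at 37C in 2% charcoal-stripped FBS medium.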

[12] = target: Estrogen receptor (Homo sapiens) (UniProt P03372); test: qHTS assay to identify small molecule agonists of the estrogen receptor alpha (ER-alpha) signaling pathway in the presence of an antagonist (AID 1259383; calls by dose curve; note: top concentration of the series differs between compounds; nearly all actives have a fitted effect of over 15% in size)
Summary of the method: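 Luciferase luminescence (ONE-Glo, 30min at room temperature) measured in VM7Luc4E2 cells after 22hr compound exposure at 15 concentrations, with 10.0nM ICI-182,780 final present; cells express endogenous ER-alpha and carry four EREs upstream of luciferase.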

[13] = qHTS assay to identify small molecule agonists or antagonists of the thyroid stimulating hormone receptor (TSHR) signaling pathway - wild type cell line counter screen (AID 1259384; calls by dose curve)
Summary of the method: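 Wild-type HEK293 cells were plated 18 h at 37 C/5% CO2, pin-dosed with compound plus Ro20-1724 medium, held 30 min at room temperature, then given cAMP-d2 and anti-cAMP-cryptate; fluorescence was read after 1 h. Fifteen concentrations, triplicate.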

[14] = target: Thyrotropin receptor (Homo sapiens) (UniProt P16473); test: qHTS assay to identify small molecule antagonists of the thyroid stimulating hormone receptor (TSHR) signaling pathway (AID 1259385; calls by dose curve; note: nearly all actives have a fitted effect of over 20% in size)
Chain of Thyrotropin receptor (Homo sapiens) (P16473 whole entry, looked up): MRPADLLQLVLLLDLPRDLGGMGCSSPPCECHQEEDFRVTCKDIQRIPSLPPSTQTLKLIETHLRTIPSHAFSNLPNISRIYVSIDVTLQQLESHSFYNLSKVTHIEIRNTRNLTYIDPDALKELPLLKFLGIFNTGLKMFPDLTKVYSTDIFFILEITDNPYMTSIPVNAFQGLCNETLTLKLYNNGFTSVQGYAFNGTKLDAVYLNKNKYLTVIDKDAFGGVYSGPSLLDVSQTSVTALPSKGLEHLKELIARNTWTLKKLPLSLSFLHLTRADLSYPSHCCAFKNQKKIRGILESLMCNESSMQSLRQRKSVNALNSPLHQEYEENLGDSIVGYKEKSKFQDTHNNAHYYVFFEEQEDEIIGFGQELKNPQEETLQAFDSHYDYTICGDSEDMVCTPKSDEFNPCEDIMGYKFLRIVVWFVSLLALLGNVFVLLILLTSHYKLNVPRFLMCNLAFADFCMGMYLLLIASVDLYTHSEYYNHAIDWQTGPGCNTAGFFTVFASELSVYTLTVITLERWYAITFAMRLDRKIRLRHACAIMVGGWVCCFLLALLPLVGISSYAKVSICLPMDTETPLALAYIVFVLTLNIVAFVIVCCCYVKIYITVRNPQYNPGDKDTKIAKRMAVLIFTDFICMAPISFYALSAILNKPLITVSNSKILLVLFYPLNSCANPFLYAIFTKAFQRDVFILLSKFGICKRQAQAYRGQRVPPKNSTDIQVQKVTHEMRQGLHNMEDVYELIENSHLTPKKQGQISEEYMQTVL
Summary of the method: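 TSHR-HEK293 cells were plated and held 18 h at 37C/5% CO2, then given compound plus Ro20-1724 and stimulated with TSH at 1.5 ng/mL final. After 30 min at room temperature, cAMP was detected with cAMP-d2/anti-cAMP-cryptate (1 h) by fluorescence.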

[15] = qHTS assay to identify small molecule antagonists of the sonic hedgehog signaling (Shh) pathway (AID 1259369; calls by dose curve; note: nearly all actives have a fitted effect of over 45% in size; note: potency is the fitted concentration of half-maximal effect)
Summary of the method: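 Luminescence readout: firefly Luc under Gli1 response element in 3T3Gli1-Luc cells (NIH/3T3 clone). Antagonist mode, stimulation by conditioned medium; compound exposure 24hr at 37 C, 5% CO2.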

[16] = target: Androgen receptor (Homo sapiens) (UniProt P10275); test: qHTS assay to identify small molecule antagonists of the androgen receptor (AR) signaling pathway using the MDA cell line in the presence of 0.5 nM R1881 (AID 1259243); note: nearly all actives have a fitted effect of over 50% in size; note: potency is the fitted concentration of half-maximal effect
Chain of Androgen receptor (Homo sapiens) (P10275 whole entry, looked up): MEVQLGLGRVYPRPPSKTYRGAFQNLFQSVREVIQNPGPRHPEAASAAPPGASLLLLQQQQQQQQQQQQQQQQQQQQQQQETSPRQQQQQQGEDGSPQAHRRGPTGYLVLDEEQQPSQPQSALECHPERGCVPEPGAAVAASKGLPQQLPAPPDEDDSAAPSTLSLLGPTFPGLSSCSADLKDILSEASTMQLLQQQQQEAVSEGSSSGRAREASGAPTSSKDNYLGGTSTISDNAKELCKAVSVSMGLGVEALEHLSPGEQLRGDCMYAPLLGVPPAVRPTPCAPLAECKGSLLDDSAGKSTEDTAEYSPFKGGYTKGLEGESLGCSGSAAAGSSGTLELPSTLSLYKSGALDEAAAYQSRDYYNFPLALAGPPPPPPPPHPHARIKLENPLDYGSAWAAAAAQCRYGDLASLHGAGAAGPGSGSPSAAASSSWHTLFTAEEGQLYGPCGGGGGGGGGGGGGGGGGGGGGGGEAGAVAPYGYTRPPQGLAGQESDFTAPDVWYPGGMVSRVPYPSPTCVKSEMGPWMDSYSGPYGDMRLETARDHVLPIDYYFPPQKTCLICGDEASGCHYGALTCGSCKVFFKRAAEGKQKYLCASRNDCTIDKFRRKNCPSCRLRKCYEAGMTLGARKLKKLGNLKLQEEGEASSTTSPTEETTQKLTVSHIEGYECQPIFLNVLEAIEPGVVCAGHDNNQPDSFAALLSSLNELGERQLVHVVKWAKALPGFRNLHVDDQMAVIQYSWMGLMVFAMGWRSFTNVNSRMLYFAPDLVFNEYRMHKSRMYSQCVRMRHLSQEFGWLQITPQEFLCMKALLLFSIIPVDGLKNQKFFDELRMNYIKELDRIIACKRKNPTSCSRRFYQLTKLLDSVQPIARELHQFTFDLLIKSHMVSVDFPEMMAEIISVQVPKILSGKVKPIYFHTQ
Summary of the method: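 MDA-kb2, MMTV-luc (AR/GR elements); 3,000 cells/well; cpd + 0.5 nM R1881 final; 16 hr 37C, 0% CO2; ONE-Glo 30 min RT; luminescence.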

[17] = target: Androgen receptor (Homo sapiens) (UniProt P10275); test: qHTS assay to identify small molecule agonists of the androgen receptor (AR) signaling pathway in the presence of an antagonist (AID 1259381; calls by dose curve; note: nearly all actives have a fitted effect of over 15% in size)
Summary of the method: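 Luciferase read-out (ONE-Glo, 30min room temperature) in MDA-kb2 MMTV-reporter cells; agonist mode run in presence of AR antagonist nilutamide, 3.0uM final. Compounds tested as 15-point series, 16hr exposure at 37C, 0% CO2.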

[18] = qHTS assay to identify small molecule antagonists of the estrogen receptor beta (ER-beta) signaling pathway - cell viability counter screen (AID 1259382); note: nearly all actives have a fitted effect of over 55% in size; note: potency is the fitted concentration of half-maximal effect
Summary of the method: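 Luminescent ATP read-out (CellTiter-Glo, 30 min, RT) taken in the same wells as the bla reporter assay. HEK293T ER-beta-UAS-bla cells in 2% charcoal-stripped FBS were exposed to compounds with 1nM E2 for 16 hr at 37C.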

[19] = qHTS assay to identify small molecule agonists of the estrogen receptor alpha (ER-alpha) signaling pathway in the presence of an antagonist - cell viability counter screen (AID 1259386);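 note: series mostly up to about 92 µM; cells exposed to compounds for 22 h at 37 °C before the viability read; nearly all actives have a fitted effect of over 30% in size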
Summary of the method: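 Read-out: CellTiter-Fluor fluorescence after 1hr reagent incubation, measured in the same wells as the luciferase readout. VM7Luc4E2 cells were exposed to 15 compound concentrations with 10.0nM ICI-182,780 for 22hr at 37C.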

[20] = target: Estrogen receptor beta (Homo sapiens) (UniProt Q92731); test: qHTS assay to identify small molecule agonists of the estrogen receptor beta (ER-beta) signaling pathway (AID 1259377; active = well fitted activation curve with a large enough effect in the signal ratio in the repeat runs, not every such curve was filed as active; the % refers to the signal ratio)
Summary of the method: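 Ratiometric beta-lactamase FRET read-out came after 2 h substrate loading at room temperature. It followed 16 h compound treatment at 37C of GripTite HEK293T cells carrying a UAS-bla reporter, plated in 2% charcoal-stripped FBS medium.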

| Structure (SMILES) | Potency [1] | Potency [2] | outcome [3] | Potency [4] | outcome [5] | Potency [6] | Potency [7] | outcome [8] | Potency [9] | Potency [10] | Potency [11] | Potency [12] | outcome [13] | outcome [14] | Potency [15] | Potency [16] | Potency [17] | Potency [18] | Potency [19] | outcome [20] |
| --- | --- | --- | --- | --- | --- | --- | --- | --- | --- | --- | --- | --- | --- | --- | --- | --- | --- | --- | --- | --- |
| Nc1ccc(C(=O)O)cc1 | inactive | inactive | inactive | inactive | inactive | inactive | inactive | inactive | inactive | inactive | inactive | inactive | inactive | inactive |  |  |  |  |  |  |
| C[C@]12C=CC(=O)C=C1CC[C@@H]1[C@@H]2[C@@H](O)C[C@@]2(C)[C@H]1CC[C@]2(O)C(=O)CO | inactive | inactive | inactive | inactive | inactive | inactive | inactive | inactive | inactive | inactive | inactive | inactive |  |  | inactive |  |  |  |  |  |
| CCCN(CCC)S(=O)(=O)c1ccc(C(=O)O)cc1 | inactive |  |  | inactive | inactive | inactive | inactive | inactive | inactive | inactive | inactive |  | inactive | inactive |  | inactive | inactive | inactive | inactive |  |
| Nc1ccc(S(=O)(=O)c2ccc(N)cc2)cc1 | inactive | inactive | inactive | inactive | inactive | inactive | inactive | inactive |  | inactive | inactive | inactive | inactive | inactive | inactive |  |  |  | inactive |  |
| Cc1ccc(C)c(OCCCC(C)(C)C(=O)O)c1 | inactive | inactive |  | inactive | inactive | inactive | inactive | inactive | inactive | inactive | inactive | inactive | inactive | inactive | inactive | inactive | inactive |  | inactive |  |
| O=C(O)CCCCC(=O)O | inactive | inactive | inactive | inactive | inactive | inactive | inactive | inactive |  | inactive | inactive | inactive | inactive | inactive |  |  |  | inactive | inactive |  |
| Cc1ccc(S(=O)(=O)NC(=O)NN2CCCCCC2)cc1 | inactive | inactive |  | inactive | inactive | inactive | inactive | inactive | inactive | inactive | inactive | inactive | inactive | inactive | inactive |  |  | inactive | inactive |  |
| NS(=O)(=O)c1cc(C(=O)O)c(NCc2ccco2)cc1Cl | inactive | inactive |  | inactive | inactive | inactive | inactive | inactive |  | inactive | inactive | inactive | inactive | inactive | inactive |  |  |  | inactive |  |
| CC(C)[C@@H]1CC[C@@H](C)C[C@H]1O | inactive |  |  | inactive | inactive | inactive | inactive | inactive | inactive | inactive | inactive |  | inactive | inactive |  | inactive | inactive | inactive |  |  |
| CC(O)CO (stereo not given) | inactive | inactive | inactive | inactive | inactive | inactive | inactive | inactive |  | inactive | inactive | inactive | inactive | inactive | inactive |  |  |  |  |  |
| CCCC(O)C(CC)CO (stereo not given) | inactive | inactive |  | inactive | inactive | inactive | inactive | inactive | inactive | inactive | inactive | inactive |  |  | inactive |  |  | inactive | inactive |  |
| CC1(C)[C@@H]2CC[C@@]1(C)C(=O)C2 | inactive | inactive |  | inactive | inactive | inactive | inactive | inactive | inactive | inactive | inactive | inactive | inactive | inactive | inactive |  |  |  | inactive |  |
| CCCCC(CC)COC(=O)/C=C/c1ccc(OC)cc1 (stereo not given) | inactive | inactive |  | inactive | inactive | inactive | inactive | inactive |  | inactive | inactive | inactive | inactive | inactive | inactive | inactive | inactive |  | inactive |  |
| Cc1ccc(O)cc1 | inactive |  | inactive | inactive | inactive | inactive | inactive | inactive | inactive | inactive | inactive |  | inactive | inactive |  | inactive | inactive | inactive |  |  |
| Cc1cn([C@H]2C[C@H](N=[N+]=[N-])[C@@H](CO)O2)c(=O)[nH]c1=O | inactive | inactive | inactive | inactive | inactive | inactive | 70.5 µM (active) and inactive | inactive |  | inactive | inactive | inactive |  |  | 17.7 µM (active) and inactive |  |  | inactive |  |  |
| c1ccc2[nH]ccc2c1 | 9.53 µM (active) and inactive |  |  | inactive | inactive | inactive | inactive | inactive | inactive | 7.57 µM (active) and inactive | 26.9 µM (active) and inactive |  | inactive | inactive |  | 2.39 µM (active) and inactive | inactive | 26.9 µM (active) and inactive |  | inactive |
